Assay outcomes deposited in PubChem BioAssay by The Scripps Research Institute Molecular Screening Center.
Hits are enriched below; roughly 3.4% of the tested compounds scored in any of these assays.
MITF inh = blocks human microphthalmia-associated transcription factor. O75030. AlphaScreen MITF homodimerization, bead proximity signal. inhibition, % at 2.6 µM. 650,000 tested, 0.91% active. AID 1259374; in the data active = inhibition above about 50%
TEAD-YAP block = TEAD-YAP interaction inhibition; 640,000 tested, 1.4% active; HEK-TIYL cells, TEAD-Gal4/YAP UAS-luciferase luminescence; inhibition, % at 9.12 µM; in the data active = inhibition above about 32%
FBW7 act = human FBW7 E3 ligase activation, primary screen; AlphaScreen FBW7–phospho-cyclin E peptide binding, activator screen; 650,000 tested, 0.13% active; AID 1259310; normalized activity (activation), % at 26.1 µM; in the data active = normalized activity above about 1.9%;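 note: purified mutant Fbw7 with reduced substrate affinity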
Target sequence (Q969H0 whole entry, looked up): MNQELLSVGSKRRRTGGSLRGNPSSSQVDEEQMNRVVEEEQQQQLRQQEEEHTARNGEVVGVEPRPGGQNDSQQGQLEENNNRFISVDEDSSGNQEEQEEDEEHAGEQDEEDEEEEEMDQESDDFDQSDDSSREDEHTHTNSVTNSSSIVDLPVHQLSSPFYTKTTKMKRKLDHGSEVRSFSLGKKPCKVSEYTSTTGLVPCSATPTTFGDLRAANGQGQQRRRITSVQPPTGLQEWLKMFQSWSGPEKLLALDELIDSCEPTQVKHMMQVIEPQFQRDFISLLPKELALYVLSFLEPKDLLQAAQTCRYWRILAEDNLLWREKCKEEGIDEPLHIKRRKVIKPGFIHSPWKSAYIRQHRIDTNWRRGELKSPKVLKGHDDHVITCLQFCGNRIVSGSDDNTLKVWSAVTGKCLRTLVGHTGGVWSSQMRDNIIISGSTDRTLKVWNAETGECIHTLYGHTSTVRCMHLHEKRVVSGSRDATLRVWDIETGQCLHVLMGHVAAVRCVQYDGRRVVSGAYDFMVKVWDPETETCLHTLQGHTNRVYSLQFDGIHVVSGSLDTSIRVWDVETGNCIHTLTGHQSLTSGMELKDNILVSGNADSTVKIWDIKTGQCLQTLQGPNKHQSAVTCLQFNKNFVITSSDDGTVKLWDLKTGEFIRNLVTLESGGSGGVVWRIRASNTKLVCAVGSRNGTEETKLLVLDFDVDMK
GPR151 activ = activates the human receptor GPR151; Q8TDV0; activation, % at 11.2 µM; PathHunter beta-arrestin GPR151 cells, luminescence; 650,000 tested, 1% active; in the data active = activation above about 4.9%
Hits are given with their value; . = inactive; / = not tested or not shown.

SMILES | MITF inh | TEAD-YAP block | FBW7 act | GPR151 activ
O=c1cccc2n1CC1CC2CN(Cc2cc3c(cc2[N+](=O)[O-])OCO3)C1 (stereo not given) | . | . | . | .
CCn1nc(/C=C\c2ccccc2)nc2c(=O)n(C)c(=O)nc1-2 | . | 40.3 | . | .
Cc1[nH]c2ccccc2c1CCN | . | . | 2.1 | .
CC(=O)O[C@@H]1C[C@@]2(C)[C@H](c3ccoc3)C[C@H]3O[C@]32[C@]2(C)C(=O)C(O)=C3C(C)(C)C(=O)C=C[C@]3(C)C12 (stereo not given in full) | . | 71.7 | . | .
O=c1[nH]c(O)c(N=Nc2ccc3c(c2)OCCO3)c(=O)[nH]1 | . | 62.4 | . | .
O=c1c2ccccc2nc(/C=C/c2cccc(F)c2)n1-c1ccc(Br)cc1 | . | . | . | .
CC(C)n1ccc(C(=O)Nc2cc3ccccc3oc2=O)n1 | . | 62.8 | . | .
O=c1[nH]c(=O)n(Cc2ccccc2Cl)c(O)c1/C=C1\C=CC=N1 | . | 51.6 | . | .
CCCOc1cc(C)cc2oc(=O)c3c(c12)CCCC3 | . | . | . | .
COc1cc(N2CCOCC2)ccc1/C=C1\C(=O)NC(=O)N(Cc2cccs2)C1=O | . | . | . | .
CN1CCN(Cc2ccc(Cl)cc2)CC1 | . | . | . | .
Cc1nn(C)c(C)c1NS(=O)(=O)c1c(Cl)cc(-c2ccnc(N3CCNCC3)c2)cc1Cl | / | / | / | .
COc1cc(CN2CCN(c3ccccc3)CC2)cc(OC)c1O | . | . | . | .
CC(c1nnnn1C(C)(C)C)N1CCN(C)CC1 (stereo not given) | . | . | . | .
CC(=O)O[C@H]1C[C@H](O[C@H]2[C@@H](O)C[C@H](O[C@H]3[C@@H](O)C[C@H](O[C@H]4CC[C@@]5(C)C(CCC6C5C[C@@H](O)[C@]5(C)[C@@H](C7=CC(=O)OC7)CC[C@]65O)C4)O[C@@H]3C)O[C@@H]2C)O[C@H](C)[C@H]1O[C@@H]1O[C@H](CO)[C@@H](O)[C@H](O)[C@H]1O (stereo not given in full) | . | 99.9 | . | .
N#Cc1ccc(NC(=O)c2cc(F)cc(F)c2)cc1Cl | . | . | . | .
COc1ccc(OC)c(N2C(=O)/C(=C\c3ccco3)C(=O)NC2=S)c1 | 79.1 | . | . | .
CCN(CC)C1=NC(=[N+](CC)CC)c2ccccc21 | . | 74.0 | . | .
CC1=CC(=C2C(=O)NC(=S)NC2=O)C=C(C(F)(F)F)N1Cc1ccccc1 | . | 51.6 | . | .
N=C1SC2CS(=O)(=O)CC2N1Cc1ccc(Cl)cc1 (stereo not given) | . | . | . | .
CN1C(=O)N(C)C(=O)C(CCc2ccncc2)(Cc2cccc3ccccc23)C1=O | . | . | . | .
Cn1ncnc2c(=O)n(C)c(=O)nc1-2 | . | 98.9 | . | .
COc1ccc(C[C@H]2NC[C@H](O)[C@H]2OC(C)=O)cc1 | . | 103.5 | . | .
COc1ccc(C2SCC(=O)Nc3c2c(-c2ccccc2)nn3-c2ccccc2)cc1OC (stereo not given) | . | 52.2 | . | .
CC1CCN(Cc2ccc(NC(=O)CCc3nc(C4=CCN(C)CC4)no3)cc2)CC1 | . | . | 3.9 | .
SMILES | MITF inh | TEAD-YAP block | FBW7 act | GPR151 activ
O=C1NC(=S)N(c2ccc(Cl)cc2)C(=O)/C1=C\c1ccc([N+](=O)[O-])o1 | 68.2 | . | . | .
COc1ccc(N2CCN(CCC#N)CC2)cc1 | 57.3 | . | . | .
CO[C@@H]1C(O)[C@H](O[C@H]2CC[C@@]3(C=O)[C@H](CC[C@@H]4[C@@H]3CC[C@]3(C)[C@@H](C5=CC(=O)OC5)CC[C@]43O)C2)OC(C)[C@@H]1O (stereo not given in full) | . | 101.3 | . | .
COc1ccc2sc(N3CCN(C)CC3)nc2c1 | . | 37.3 | . | .
CC(C)C/C(=N/O)c1c[nH]c2ccccc12 | . | . | . | .
CC12CNCC(c3ccccc3)(CNC1)C2=O | . | . | . | .
COc1ccc(CC2C(=O)N(C)C(=O)N(C)C2=O)cc1 | . | . | . | .
CN1C(=O)[C@]23CC4=CC=C[C@H](O)[C@H]4N2C(=O)[C@@]1(CO)SS3 | . | 87.9 | . | .
Cc1ccc(Cn2cccc(C(=O)Nc3ccc(C)cc3)c2=O)cc1 | . | . | . | .
Cc1[nH]c2c(C(C)C)cccc2c1CCN | . | 91.0 | . | .
C[C@H]1OC(O[C@H]2[C@@H](O)CC(O[C@H]3[C@@H](O)C[C@H](O[C@H]4CC[C@]5(C)C6CC[C@]7(C)[C@@H](C8=CC(=O)OC8)[C@@H](O)C[C@]7(O)[C@@H]6CC[C@@H]5C4)O[C@@H]3C)O[C@@H]2C)C[C@H](O)C1O (stereo not given in full) | . | 77.7 | . | .
CC1=CC(=O)NP(=O)(Oc2ccc3ccccc3c2)N1 (stereo not given) | . | . | 1.9 | .
COc1ccc(-n2c(/C=C/c3ccccc3)nc3ccccc3c2=O)cc1Cl | . | . | . | .
CC1(C)C(=O)C=C[C@@]2(C)C1=C(O)C(=O)[C@]1(C)C2CC[C@@]2(C)[C@H](c3ccoc3)C[C@H]3O[C@]321 (stereo not given in full) | . | 65.2 | . | .
Fc1cnc(Nc2ccc(-n3cnc(N4CCOCC4)n3)cc2)cc1-c1cn[nH]c1 (tested in a mixture with another compound) | . | 36.0 | . | .
CC(C)N1CC=C(c2c[nH]c3ccccc23)CC1 | . | 36.8 | . | .
C[N+]1(C)[C@@H]2CC[C@H]1CC(OC(=O)C(CO)c1ccccc1)C2 (stereo not given in full) | . | / | . | .
CCN1CCN(Cc2cccc(Cl)c2)CC1 | . | . | . | .
COc1ccc(N2CCN(Cc3ccc(N(C)C)cc3)CC2)cc1 | 71.1 | . | . | .
COCc1nc2ccccc2c(=O)n1-c1ccc(F)cc1 | . | . | . | .
CC(C)=CCC[C@]1(C)C=Cc2c(O)c3c(c(CC=C(C)C)c2O1)O[C@]12C(=CC4C[C@@H]1C(C)(C)O[C@@]2(C/C=C(/C)C(=O)O)C4=O)C3=O | . | 75.2 | . | .
O=C1C2C3CCC(O3)C2C(=O)N1c1ccc(Cl)cn1 (stereo not given) | . | . | . | .
CC[N+](CC)=c1scc(-c2ccc([N+](=O)[O-])cc2)s1 | . | 48.1 | . | .
CC(C)[C@@H]1NC(=O)[C@H](C)OC(=O)[C@@H](C(C)C)NC(=O)[C@@H](C(C)C)OC(=O)[C@H](C(C)C)NC(=O)[C@H](C)OC(=O)[C@@H](C(C)C)NC(=O)[C@@H](C(C)C)OC(=O)[C@H](C(C)C)NC(=O)[C@H](C)OC(=O)[C@@H](C(C)C)NC(=O)[C@@H](C(C)C)OC1=O | . | 96.0 | . | .
